Here are results for one sequence from PMC7862700, “An all-to-all approach to the identification of sequence-specific readers for epigenetic DNA modifications on cytosine”.

Common to all, as to assay: DAPPL (digital affinity profiling via proximity ligation, sequencing); 10 mM Tris-HCl pH 7.5, 50 mM NaCl, 1 mM DTT, 4% glycerol, room temperature, 30 min; GST-TFs on glutathione beads, 16-mer random dsDNA library, 0.1% formaldehyde crosslink after washing; high values mean tight binding
Common to all, as to conditions: protein: recombinant; tags: N-terminal GST; dsDNA, one strand shown

Test [1] concerns the target T1, ELK1 (Homo sapiens, UniProt P19419 1-428).
T1 sequence: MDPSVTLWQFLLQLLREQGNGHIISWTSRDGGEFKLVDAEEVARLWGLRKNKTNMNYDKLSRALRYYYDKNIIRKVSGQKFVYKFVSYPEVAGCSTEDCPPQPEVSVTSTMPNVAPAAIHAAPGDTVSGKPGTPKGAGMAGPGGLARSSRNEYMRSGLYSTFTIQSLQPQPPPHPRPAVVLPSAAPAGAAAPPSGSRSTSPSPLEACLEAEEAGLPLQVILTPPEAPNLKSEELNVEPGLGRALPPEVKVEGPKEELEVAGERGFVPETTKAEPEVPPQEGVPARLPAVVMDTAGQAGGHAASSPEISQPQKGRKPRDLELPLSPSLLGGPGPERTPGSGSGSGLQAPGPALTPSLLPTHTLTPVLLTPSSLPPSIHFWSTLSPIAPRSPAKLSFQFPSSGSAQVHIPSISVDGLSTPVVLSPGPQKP
The method in brief:
(§1)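 Sequencing on an Illumina NextSeq500 followed washing, crosslinking with 0.1% formaldehyde, proximity ligation (BsaI/T4 ligase, 1 h, 37 °C) and PCR amplification of pools that had been incubated for 30 min at room temperature with 200 nmole of a random double-stranded 16-mer DNA library in Tris/NaCl/DTT/glycerol buffer. Each pool held DNA-barcoded human transcription factors, expressed in yeast as GST fusions and captured on glutathione beads, plus a tag-only sample. Binding signal is a hexamer's read frequency for a factor divided by its frequency in the tag-only sample.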

Test [2] deals with T2, GABPA (Homo sapiens, UniProt Q06546 1-454).
T2 sequence: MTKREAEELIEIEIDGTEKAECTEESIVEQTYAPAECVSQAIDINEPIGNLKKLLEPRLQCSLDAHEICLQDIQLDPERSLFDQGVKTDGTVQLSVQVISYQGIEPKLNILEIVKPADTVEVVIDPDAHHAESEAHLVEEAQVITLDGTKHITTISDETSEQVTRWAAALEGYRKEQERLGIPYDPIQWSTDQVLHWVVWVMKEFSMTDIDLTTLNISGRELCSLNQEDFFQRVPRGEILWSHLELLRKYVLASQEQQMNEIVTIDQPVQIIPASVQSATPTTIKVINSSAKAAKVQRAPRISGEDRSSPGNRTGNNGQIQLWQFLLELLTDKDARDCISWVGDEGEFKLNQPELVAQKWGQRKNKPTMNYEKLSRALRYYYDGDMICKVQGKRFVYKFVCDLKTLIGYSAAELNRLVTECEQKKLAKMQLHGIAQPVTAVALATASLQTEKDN
The method in brief:
as §1

The target in test [3] is ELF1 (Homo sapiens, UniProt P32519 1-619). A digest of the protocol: as §1
ELF1, sequence (P32519 whole entry): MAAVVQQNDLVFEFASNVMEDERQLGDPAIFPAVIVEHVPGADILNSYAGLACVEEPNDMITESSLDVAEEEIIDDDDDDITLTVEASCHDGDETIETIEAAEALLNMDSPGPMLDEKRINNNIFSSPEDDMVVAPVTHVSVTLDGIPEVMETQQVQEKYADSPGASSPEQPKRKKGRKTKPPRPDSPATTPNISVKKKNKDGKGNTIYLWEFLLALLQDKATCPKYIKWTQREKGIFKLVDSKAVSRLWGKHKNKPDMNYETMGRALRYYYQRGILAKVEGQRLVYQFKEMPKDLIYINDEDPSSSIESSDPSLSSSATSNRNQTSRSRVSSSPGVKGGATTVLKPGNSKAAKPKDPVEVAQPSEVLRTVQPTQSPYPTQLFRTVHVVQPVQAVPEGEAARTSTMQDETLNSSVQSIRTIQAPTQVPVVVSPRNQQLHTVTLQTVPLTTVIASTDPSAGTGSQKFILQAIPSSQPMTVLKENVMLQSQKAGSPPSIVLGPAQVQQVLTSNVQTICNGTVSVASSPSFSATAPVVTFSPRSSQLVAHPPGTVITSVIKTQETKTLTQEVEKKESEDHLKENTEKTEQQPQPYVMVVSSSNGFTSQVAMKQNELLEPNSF
Test [4] deals with T3, EHF (Homo sapiens, UniProt Q9NZC4 1-300).
T3 sequence: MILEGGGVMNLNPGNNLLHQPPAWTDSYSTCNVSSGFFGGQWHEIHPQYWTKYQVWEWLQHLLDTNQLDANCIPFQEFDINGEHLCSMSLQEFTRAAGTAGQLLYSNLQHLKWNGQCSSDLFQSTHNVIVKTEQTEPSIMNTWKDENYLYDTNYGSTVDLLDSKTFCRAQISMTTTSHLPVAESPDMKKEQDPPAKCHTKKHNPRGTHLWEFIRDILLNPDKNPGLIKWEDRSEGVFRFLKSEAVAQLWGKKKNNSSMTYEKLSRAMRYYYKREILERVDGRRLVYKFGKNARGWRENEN
The method in brief:
as §1

For test [5], the target named is SPIB (Homo sapiens, UniProt Q01892 1-262). The method in brief: as §1
SPIB, sequence (Q01892 whole entry): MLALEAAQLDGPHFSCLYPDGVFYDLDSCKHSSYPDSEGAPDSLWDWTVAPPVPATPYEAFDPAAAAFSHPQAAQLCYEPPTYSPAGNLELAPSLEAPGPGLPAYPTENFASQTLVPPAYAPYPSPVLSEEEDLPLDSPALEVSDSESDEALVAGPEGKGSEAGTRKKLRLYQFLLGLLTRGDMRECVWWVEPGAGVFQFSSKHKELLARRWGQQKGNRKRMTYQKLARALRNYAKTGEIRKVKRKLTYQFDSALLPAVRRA
Test [6] deals with T4, ELK3 (Homo sapiens, UniProt P41970 1-407).
T4 sequence: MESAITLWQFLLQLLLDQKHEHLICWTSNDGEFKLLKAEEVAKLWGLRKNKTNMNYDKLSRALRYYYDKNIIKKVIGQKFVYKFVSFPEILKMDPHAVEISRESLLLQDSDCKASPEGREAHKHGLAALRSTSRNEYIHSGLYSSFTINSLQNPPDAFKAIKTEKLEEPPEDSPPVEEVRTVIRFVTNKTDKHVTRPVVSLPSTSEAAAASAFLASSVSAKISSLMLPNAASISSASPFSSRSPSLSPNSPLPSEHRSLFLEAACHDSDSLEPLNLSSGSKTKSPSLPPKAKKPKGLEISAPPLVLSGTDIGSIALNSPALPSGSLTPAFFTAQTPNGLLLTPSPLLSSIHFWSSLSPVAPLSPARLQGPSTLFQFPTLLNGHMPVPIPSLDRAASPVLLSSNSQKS
A digest of the protocol: as §1

The target in test [7] is ETV5 (Homo sapiens, UniProt P41161 1-510). The method in brief: as §1
ETV5, sequence (P41161 whole entry): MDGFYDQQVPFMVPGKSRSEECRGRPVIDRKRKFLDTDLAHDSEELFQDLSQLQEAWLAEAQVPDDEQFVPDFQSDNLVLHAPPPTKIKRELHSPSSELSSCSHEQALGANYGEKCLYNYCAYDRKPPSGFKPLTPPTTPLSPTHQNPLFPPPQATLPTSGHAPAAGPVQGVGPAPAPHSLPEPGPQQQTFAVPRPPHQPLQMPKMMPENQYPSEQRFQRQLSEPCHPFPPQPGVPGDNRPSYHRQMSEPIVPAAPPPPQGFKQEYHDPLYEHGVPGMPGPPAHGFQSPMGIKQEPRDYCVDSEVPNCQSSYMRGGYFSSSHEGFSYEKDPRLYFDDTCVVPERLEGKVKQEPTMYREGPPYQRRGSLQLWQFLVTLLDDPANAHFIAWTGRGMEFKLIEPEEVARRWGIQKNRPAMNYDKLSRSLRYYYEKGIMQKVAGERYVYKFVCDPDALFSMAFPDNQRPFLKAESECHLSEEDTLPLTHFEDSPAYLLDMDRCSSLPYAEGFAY
Test [8] has as its target ELF4 (Homo sapiens, UniProt Q99607 1-663). The method in brief: as §1
The target in test [9] is T5, ELK4 (Homo sapiens, UniProt P28324-2 1-405).
T5 sequence: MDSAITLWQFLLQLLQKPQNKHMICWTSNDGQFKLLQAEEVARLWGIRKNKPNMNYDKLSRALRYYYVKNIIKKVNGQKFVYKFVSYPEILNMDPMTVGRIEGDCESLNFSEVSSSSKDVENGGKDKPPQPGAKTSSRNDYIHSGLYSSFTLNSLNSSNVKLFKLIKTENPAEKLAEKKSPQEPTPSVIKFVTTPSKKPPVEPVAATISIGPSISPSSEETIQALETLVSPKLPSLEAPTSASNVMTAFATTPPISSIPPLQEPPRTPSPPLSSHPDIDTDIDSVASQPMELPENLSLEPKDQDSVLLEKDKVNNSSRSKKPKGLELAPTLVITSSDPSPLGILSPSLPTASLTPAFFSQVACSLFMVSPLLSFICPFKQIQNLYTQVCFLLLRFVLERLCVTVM
A digest of the protocol:
as §1

The target in test [10] is T6, ELF3 (Homo sapiens, UniProt P78545 1-371).
T6 sequence: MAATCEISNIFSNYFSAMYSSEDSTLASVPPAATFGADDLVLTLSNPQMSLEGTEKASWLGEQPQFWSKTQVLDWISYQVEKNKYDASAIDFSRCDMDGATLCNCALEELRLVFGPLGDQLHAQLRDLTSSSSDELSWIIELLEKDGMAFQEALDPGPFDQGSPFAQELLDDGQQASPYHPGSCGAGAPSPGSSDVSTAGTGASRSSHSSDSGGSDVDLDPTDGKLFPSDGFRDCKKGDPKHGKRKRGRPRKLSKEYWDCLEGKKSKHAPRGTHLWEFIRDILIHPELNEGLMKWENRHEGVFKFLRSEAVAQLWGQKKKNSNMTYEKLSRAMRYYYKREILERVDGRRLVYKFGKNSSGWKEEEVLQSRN
A digest of the protocol:
as §1

The target in test [11] is T7, ERF (Homo sapiens, UniProt P50548 1-548).
T7 sequence: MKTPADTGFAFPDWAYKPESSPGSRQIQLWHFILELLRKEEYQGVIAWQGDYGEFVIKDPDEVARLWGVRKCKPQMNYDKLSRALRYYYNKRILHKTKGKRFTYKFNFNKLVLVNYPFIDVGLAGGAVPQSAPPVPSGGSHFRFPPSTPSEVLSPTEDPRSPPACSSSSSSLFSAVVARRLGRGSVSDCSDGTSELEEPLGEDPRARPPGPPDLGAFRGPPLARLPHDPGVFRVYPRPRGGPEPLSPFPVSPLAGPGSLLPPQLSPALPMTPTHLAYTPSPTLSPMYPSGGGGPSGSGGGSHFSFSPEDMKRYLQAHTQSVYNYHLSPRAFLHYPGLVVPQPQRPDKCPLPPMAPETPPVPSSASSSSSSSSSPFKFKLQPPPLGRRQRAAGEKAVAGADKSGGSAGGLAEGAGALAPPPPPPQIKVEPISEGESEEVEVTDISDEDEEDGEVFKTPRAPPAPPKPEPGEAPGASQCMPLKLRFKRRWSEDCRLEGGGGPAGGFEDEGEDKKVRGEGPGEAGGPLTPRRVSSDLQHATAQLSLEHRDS
A digest of the protocol:
as §1

The target of test [12] is T8, ETV3L (Homo sapiens, UniProt Q6ZN32 1-361).
T8 sequence: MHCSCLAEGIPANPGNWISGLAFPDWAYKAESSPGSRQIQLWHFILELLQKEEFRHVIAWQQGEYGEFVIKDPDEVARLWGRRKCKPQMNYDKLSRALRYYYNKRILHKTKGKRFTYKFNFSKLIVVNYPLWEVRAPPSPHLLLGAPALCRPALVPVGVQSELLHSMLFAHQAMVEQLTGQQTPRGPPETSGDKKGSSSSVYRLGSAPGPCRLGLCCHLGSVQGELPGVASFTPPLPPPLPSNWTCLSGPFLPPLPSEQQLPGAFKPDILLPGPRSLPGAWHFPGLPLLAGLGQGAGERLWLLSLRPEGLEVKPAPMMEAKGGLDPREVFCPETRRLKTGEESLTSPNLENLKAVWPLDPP
The method in brief: as §1

Test [13] has as its target T9, ETS2 (Homo sapiens, UniProt P15036 1-469).
T9 sequence: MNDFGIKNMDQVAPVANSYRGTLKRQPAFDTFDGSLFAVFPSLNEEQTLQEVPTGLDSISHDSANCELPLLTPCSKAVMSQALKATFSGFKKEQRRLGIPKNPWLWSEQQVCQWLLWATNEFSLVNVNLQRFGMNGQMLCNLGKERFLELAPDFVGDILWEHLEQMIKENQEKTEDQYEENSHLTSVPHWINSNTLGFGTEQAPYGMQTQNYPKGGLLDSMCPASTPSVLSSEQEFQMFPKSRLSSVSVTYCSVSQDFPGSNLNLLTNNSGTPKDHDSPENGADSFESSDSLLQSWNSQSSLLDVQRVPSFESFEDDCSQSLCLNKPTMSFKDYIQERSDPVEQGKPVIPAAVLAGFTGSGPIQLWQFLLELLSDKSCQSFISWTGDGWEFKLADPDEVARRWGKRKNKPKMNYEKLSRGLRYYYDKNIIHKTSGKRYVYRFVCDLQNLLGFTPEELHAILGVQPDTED
The method in brief: as §1

For test [14], the target named is T10, ETV7 (Homo sapiens, UniProt Q9Y603 1-341).
T10 sequence: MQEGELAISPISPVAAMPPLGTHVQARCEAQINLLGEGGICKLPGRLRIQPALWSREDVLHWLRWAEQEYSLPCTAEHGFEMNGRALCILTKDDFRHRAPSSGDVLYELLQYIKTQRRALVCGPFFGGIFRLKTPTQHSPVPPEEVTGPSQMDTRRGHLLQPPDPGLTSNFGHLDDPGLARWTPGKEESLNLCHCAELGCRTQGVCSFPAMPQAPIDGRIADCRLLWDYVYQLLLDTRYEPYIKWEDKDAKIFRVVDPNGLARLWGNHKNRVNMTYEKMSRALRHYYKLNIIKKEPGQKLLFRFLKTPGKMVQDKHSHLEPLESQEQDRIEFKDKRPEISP
The method in brief: as §1

Test [15] addresses ETV6 (Homo sapiens, UniProt P41212 1-452). A digest of the protocol: as §1

ETV6, sequence (P41212 whole entry): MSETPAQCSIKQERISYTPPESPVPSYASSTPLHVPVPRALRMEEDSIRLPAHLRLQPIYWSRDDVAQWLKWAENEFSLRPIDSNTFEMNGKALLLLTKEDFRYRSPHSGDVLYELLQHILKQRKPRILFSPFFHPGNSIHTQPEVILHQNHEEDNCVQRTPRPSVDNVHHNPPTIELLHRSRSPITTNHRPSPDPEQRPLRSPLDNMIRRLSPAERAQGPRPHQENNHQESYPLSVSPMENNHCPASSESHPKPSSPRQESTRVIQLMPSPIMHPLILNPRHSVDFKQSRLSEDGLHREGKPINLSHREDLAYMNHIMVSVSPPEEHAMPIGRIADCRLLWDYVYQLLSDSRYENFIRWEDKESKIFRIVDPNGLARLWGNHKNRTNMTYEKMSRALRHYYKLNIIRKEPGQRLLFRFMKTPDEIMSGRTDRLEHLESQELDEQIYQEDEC
ELF4, sequence (Q99607 whole entry): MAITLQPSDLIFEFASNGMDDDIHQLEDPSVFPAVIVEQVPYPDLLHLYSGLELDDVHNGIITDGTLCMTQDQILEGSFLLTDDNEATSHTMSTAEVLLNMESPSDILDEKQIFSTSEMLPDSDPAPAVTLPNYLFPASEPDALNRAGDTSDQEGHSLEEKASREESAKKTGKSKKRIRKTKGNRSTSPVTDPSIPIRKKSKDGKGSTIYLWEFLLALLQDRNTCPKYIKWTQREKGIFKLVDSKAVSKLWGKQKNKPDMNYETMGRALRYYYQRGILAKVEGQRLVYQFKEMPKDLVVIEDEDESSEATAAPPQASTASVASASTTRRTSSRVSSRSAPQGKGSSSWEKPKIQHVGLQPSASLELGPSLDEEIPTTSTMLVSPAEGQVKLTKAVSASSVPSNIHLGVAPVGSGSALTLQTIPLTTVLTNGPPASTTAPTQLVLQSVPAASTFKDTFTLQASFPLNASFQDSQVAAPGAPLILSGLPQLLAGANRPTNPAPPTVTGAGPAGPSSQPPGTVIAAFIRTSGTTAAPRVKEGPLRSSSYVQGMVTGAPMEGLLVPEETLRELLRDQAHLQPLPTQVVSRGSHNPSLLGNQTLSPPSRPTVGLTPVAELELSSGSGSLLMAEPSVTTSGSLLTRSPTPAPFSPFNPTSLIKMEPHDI

On to TCGAAC, for which the binding signal is 1.01 fold enrichment (6-mer frequency, TF over GST control) in test [1]; 1.02 fold enrichment (6-mer frequency, TF over GST control) in [2]; 1.09 fold enrichment (6-mer frequency, TF over GST control) in test [3]; 1.07 fold enrichment (6-mer frequency, TF over GST control) in [4]; 1.03 fold enrichment (6-mer frequency, TF over GST control) in [5]; 1.06 fold enrichment (6-mer frequency, TF over GST control) in [6]. The binding signal in [7] was 1.01 fold enrichment (6-mer frequency, TF over GST control); in test [8], 1.01 fold enrichment (6-mer frequency, TF over GST control); in [9], 1.05 fold enrichment (6-mer frequency, TF over GST control); in test [10] it was 1.05 fold enrichment (6-mer frequency, TF over GST control); in test [11], 1.07 fold enrichment (6-mer frequency, TF over GST control); in test [12], 1.07 fold enrichment (6-mer frequency, TF over GST control). Moreover, the binding signal is 1.03 fold enrichment (6-mer frequency, TF over GST control) in [13]; 1.04 fold enrichment (6-mer frequency, TF over GST control) in test [14]; 1 fold enrichment (6-mer frequency, TF over GST control) in [15].
